This is an account of results in PubChem BioAssay (NCI).

Holding throughout (assay): NCI-60 one-dose screen, 48 h (100 = growth as untreated, 0 = no growth, -100 = all killed)
One test concerns A549/ATCC NSCLC. Particulars: 10 µM unless noted.
In another test the test system is DU-145 prostate. Particulars: 10 µM unless noted.
A further test deals with K-562 leukemia. As to conditions: 10 µM unless noted.
For a further test, the system named is RXF 393 renal. Particulars: 10 µM unless noted.
Another test concerns SF-295 CNS. Particulars: 10 µM unless noted.
For another test, the system named is UACC-257 melanoma. Particulars: 10 µM unless noted.
A further test deals with HT29 colon. As to conditions: 10 µM unless noted.
In a further test the test system is SNB-75 CNS. Particulars: 10 µM unless noted.
For another test, the system named is SK-MEL-2 melanoma. Particulars: 10 µM unless noted.
In the next test the test system is ACHN renal. Particulars: 10 µM unless noted.
In another test the test system is CAKI-1 renal. Particulars: 10 µM unless noted.
A further test deals with A498 renal. As to conditions: 10 µM unless noted.
The next test relates to HL-60(TB) leukemia. Particulars: 10 µM unless noted.
The next test concerns OVCAR-5 ovarian. Particulars: 10 µM unless noted.
The next test has as its system OVCAR-4 ovarian. Particulars: 10 µM unless noted.
The next test deals with SK-OV-3 ovarian. As to conditions: 10 µM unless noted.
The next test has as its system HS 578T breast. Particulars: 10 µM unless noted.
For the next test, the system named is NCI/ADR-RES ovarian. Particulars: 10 µM unless noted.
For the next test, the system named is T-47D breast. As to conditions: 10 µM unless noted.
The next test deals with BT-549 breast. As to conditions: 10 µM.

The panel holds about 83,000 compounds, 20% with a hit somewhere; the sample as a whole holds those more often.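 Treatment: one concentration, 48 hours, 96-well format. Scoring: percent growth, with anything below 10 considered active.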 Unmarked numbers belong to inactive results. Calls of active or inactive are those of the source.

Regarding `O=C(CCl)NCNC(=O)CCl`, the growth with A549/ATCC NSCLC was 93.2%; with DU-145 prostate, 103%; with K-562 leukemia, 98.9%; in the test on RXF 393 renal, 107%; with SF-295 CNS it was 56.5%; in the test on UACC-257 melanoma, 76.5%. Besides, the growth with HT29 colon was 105%; in the test on SNB-75 CNS it was 85.9%; in the test with SK-MEL-2 melanoma, 90.4%; in the test with ACHN renal it was 94.5%; with CAKI-1 renal, 56.8%; in the test on A498 renal, 109%. For the same compound, the growth in the test on HL-60(TB) leukemia is 102%; in the test with OVCAR-5 ovarian, 115%; in the test with OVCAR-4 ovarian, 77.4%; in the test on SK-OV-3 ovarian it was 98.8%; with HS 578T breast, 96.8%; with NCI/ADR-RES ovarian, 103%. Moreover, the growth in the test on T-47D breast was 92.6%; in the test on BT-549 breast, 86.7%.

Take `COc1cc[c]([Hg][Cl])cc1`: the growth with A549/ATCC NSCLC is 94.8%; in the test with K-562 leukemia, 17%; in the test on RXF 393 renal, -42.2% (active); with SF-295 CNS it was 93.3%; in the test with UACC-257 melanoma, 65.5%; with HT29 colon, 48.5%. Also, the growth in the test on SNB-75 CNS was 50.5%; with SK-MEL-2 melanoma, 39.9%; with ACHN renal, 86.5%; with CAKI-1 renal, 78.6%; in the test with A498 renal it was 84.8%; in the test with HL-60(TB) leukemia, -22.4% (active). Moreover, the growth in the test with OVCAR-5 ovarian is 105%; with OVCAR-4 ovarian, 65.1%; in the test with SK-OV-3 ovarian, 120%; in the test on HS 578T breast, 30.5%; in the test with NCI/ADR-RES ovarian, 86.2%; with T-47D breast, -3.04% (active). Further, in the test on BT-549 breast, the growth was 45.5%.

On to `Nc1ncnc2c1c(C(=O)NO)cn2C1OC(CO)C(O)C1O` (stereo not drawn), for which the growth is -32.1% (active) in the test on DU-145 prostate; -3.31% (active) in the test on K-562 leukemia; -26.9% (active) in the test with RXF 393 renal; -47.6% (active) in the test with SF-295 CNS; -48% (active) in the test on UACC-257 melanoma; 7.07% (active) with HT29 colon. In addition, the growth was 4.46% (active) with SNB-75 CNS; -18.7% (active) with SK-MEL-2 melanoma; -15.4% (active) with ACHN renal; -23.1% (active) in the test with CAKI-1 renal; -30.1% (active) in the test on A498 renal; -43% (active) in the test with HL-60(TB) leukemia. Further, the growth with OVCAR-5 ovarian was 16.5%; in the test on OVCAR-4 ovarian, 0.579% (active); with SK-OV-3 ovarian, -18.2% (active); in the test on HS 578T breast, -7.9% (active); in the test with NCI/ADR-RES ovarian, 2.24% (active); in the test with T-47D breast, -11.1% (active). Also, the growth in the test with BT-549 breast was -0.861% (active).

With `CCOC(=O)/C=C(\C)Nc1ccc(N/C(C)=C/C(=O)OCC)c2c1Oc1ccccc1O2`, the growth in the test on A549/ATCC NSCLC was 106%; in the test with DU-145 prostate, 110%; in the test with K-562 leukemia, 81.7%; with RXF 393 renal, 0.357% (active); in the test with SF-295 CNS it was 99.4%; in the test on UACC-257 melanoma, 109%. The growth was 112% with HT29 colon; 103% in the test with SNB-75 CNS; 100% in the test with SK-MEL-2 melanoma; 104% with ACHN renal; 95.5% with CAKI-1 renal; 102% with A498 renal. Also, the growth was 63.4% in the test on HL-60(TB) leukemia; 106% in the test on OVCAR-5 ovarian; 114% in the test on OVCAR-4 ovarian; 107% in the test with SK-OV-3 ovarian; 87.3% in the test on HS 578T breast; 99.5% with NCI/ADR-RES ovarian. The growth in the test with T-47D breast was 103%; in the test with BT-549 breast it was 102%.

As for `c1ccc(CCN2CCCCC2Cc2ccccc2)cc1` (stereo not drawn), the growth was 96.2% with A549/ATCC NSCLC; 101% in the test on K-562 leukemia; 117% with RXF 393 renal; 91.4% in the test on SF-295 CNS; 98.5% in the test with UACC-257 melanoma; 72.8% in the test on HT29 colon. In addition, the growth in the test with SNB-75 CNS is 107%; in the test with SK-MEL-2 melanoma it was 87.7%; in the test with ACHN renal it was 94.6%; in the test on CAKI-1 renal, 101%; in the test on A498 renal, 89.5%; in the test on HL-60(TB) leukemia it was 80.3%. Also, the growth in the test on OVCAR-5 ovarian is 83%; with OVCAR-4 ovarian it was 115%; in the test on SK-OV-3 ovarian, 106%; with HS 578T breast, 116%; in the test on NCI/ADR-RES ovarian, 87.8%; with T-47D breast, 86.2%. For the same compound, the growth in the test with BT-549 breast was 111%.

Consider `COC(=O)C(=[N+]=[N-])C(=O)OC`, for which the growth in the test on A549/ATCC NSCLC was 99.3%; with DU-145 prostate, 112%; in the test with K-562 leukemia, 95.5%; in the test on RXF 393 renal, 102%; in the test on SF-295 CNS, 101%; with UACC-257 melanoma, 96.4%. Besides, the growth in the test with HT29 colon was 101%; with SNB-75 CNS, 80.6%; in the test with SK-MEL-2 melanoma, 91.2%; in the test with ACHN renal, 94%; in the test with CAKI-1 renal, 109%; in the test with A498 renal it was 100%. In addition, the growth is 100% with HL-60(TB) leukemia; 107% with OVCAR-5 ovarian; 97.1% in the test on OVCAR-4 ovarian; 101% in the test with SK-OV-3 ovarian; 121% with HS 578T breast; 108% in the test with NCI/ADR-RES ovarian. Further, the growth in the test with T-47D breast was 109%; with BT-549 breast, 103%.

In the case of `COP(=S)(OC)Oc1ccc(SC)c(C)c1`, the growth in the test on DU-145 prostate is 111%; in the test with K-562 leukemia, 99.6%; with RXF 393 renal, 107%; in the test on SF-295 CNS it was 91.5%; with HT29 colon it was 103%; with SNB-75 CNS it was 89.6%. Further, the growth in the test with SK-MEL-2 melanoma is 103%; in the test on ACHN renal, 101%; in the test on CAKI-1 renal, 92.6%; in the test on A498 renal, 94.3%; in the test on OVCAR-5 ovarian it was 93.2%; in the test with SK-OV-3 ovarian, 100%. Moreover, the growth in the test with HS 578T breast is 110%; in the test with NCI/ADR-RES ovarian it was 100%; in the test with T-47D breast, 96.6%; in the test on BT-549 breast it was 83.9%.

Consider `Nc1cccc2c1Oc1ccccc1O2`, for which the growth with A549/ATCC NSCLC is 97%; with DU-145 prostate, 120%; with K-562 leukemia, 96.4%; in the test with RXF 393 renal, 145%; in the test on SF-295 CNS, 119%; in the test on UACC-257 melanoma, 102%. Besides, the growth with HT29 colon was 119%; in the test on SNB-75 CNS, 133%; in the test with SK-MEL-2 melanoma, 98%; in the test with ACHN renal, 99.2%; in the test with CAKI-1 renal, 88%; with A498 renal, 118%. Besides, the growth was 107% with HL-60(TB) leukemia; 98.3% in the test with OVCAR-5 ovarian; 115% with OVCAR-4 ovarian; 184% in the test with SK-OV-3 ovarian; 112% with HS 578T breast; 113% in the test with NCI/ADR-RES ovarian. In addition, the growth in the test on T-47D breast was 115%; with BT-549 breast it was 104%.
